The values that follow come from PubChem BioAssay (EPA / NIEHS).

Active and inactive are the calls of the source. The calls were made as follows: active = hit-call score of the fitted dose curve at least 0.9, where 1 is the maximum; inactive = score below 0.9.

Test [1] can be described thus: ATG_DR4_LXR_CIS: Attagene CIS-FACTORIAL HepG2 Assay for human Liver X Receptor (LXR), DR4 submotif (AID 2282929). The settings on record: HepG2 Attagene DR4 cis-reporter, mRNA transcription; actives raise or lower the signal. The procedure, abridged: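 HepG2 cells were transiently transfected with multiple cis-regulated reporter units and dosed for 24 hours. The DR4 reporter mRNA was quantified by RT-PCR, 6-FAM labelling and capillary electrophoresis. Bidirectional fits used DMSO as baseline.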

The target in test [2] is Aryl hydrocarbon receptor (Homo sapiens) (UniProt P35869). The experiment in a line: ATG_Ahr_CIS: Attagene CIS-FACTORIAL HepG2 Assay for human Aryl Hydrocarbon Receptor (Ahr) (AID 2282930). The settings on record: HepG2 AhR cis-factorial reporter transcription; actives raise or lower the signal. Put shortly: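 Transient MRTU transfection of HepG2 → 24 h compound exposure → total RNA, oligo(dT) RT → PCR, 6-FAM extension, HpaI cut → CE fluorescence. DMSO = baseline; bidirectional curve fit.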
Chain of Aryl hydrocarbon receptor (Homo sapiens) (P35869 whole entry, looked up): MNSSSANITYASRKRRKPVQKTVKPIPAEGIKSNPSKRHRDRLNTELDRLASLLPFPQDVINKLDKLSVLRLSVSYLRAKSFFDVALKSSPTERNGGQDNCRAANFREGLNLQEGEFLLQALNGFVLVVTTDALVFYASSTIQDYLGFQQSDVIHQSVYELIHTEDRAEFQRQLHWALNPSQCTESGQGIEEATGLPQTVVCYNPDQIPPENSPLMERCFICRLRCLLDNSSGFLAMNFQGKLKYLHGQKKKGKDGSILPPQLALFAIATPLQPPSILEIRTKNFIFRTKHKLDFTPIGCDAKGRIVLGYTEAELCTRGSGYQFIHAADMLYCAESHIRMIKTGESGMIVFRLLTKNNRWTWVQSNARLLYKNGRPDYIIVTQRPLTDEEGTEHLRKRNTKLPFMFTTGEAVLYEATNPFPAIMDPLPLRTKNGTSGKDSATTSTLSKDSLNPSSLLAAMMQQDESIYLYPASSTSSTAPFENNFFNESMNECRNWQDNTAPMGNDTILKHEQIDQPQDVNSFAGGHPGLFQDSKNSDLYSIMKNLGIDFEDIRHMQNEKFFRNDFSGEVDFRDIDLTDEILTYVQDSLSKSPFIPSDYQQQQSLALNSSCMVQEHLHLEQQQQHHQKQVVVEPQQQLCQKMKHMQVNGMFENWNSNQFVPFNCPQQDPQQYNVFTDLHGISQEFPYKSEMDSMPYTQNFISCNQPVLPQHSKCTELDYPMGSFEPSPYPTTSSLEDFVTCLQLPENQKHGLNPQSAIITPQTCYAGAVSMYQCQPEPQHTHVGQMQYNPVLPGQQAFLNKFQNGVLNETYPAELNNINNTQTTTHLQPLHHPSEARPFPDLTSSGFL

Test [3] in a line: ATG_AP_1_CIS: Attagene CIS-FACTORIAL HepG2 Assay for human Activator Protein 1 (AP-1) (AID 2282931). The settings on record: HepG2 Attagene cis-factorial AP-1 reporter mRNA; actives raise or lower the signal. Put shortly:
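HepG2 cells transiently transfected with cis-element-driven reporter transcription units, dosed for 24 hours. Reporter mRNA measured by RT-PCR, 6-FAM labelling, HpaI digestion and capillary electrophoresis. Bidirectional fitting against DMSO baseline.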

Test [4] in a line: ATG_AP_2_CIS: Attagene CIS-FACTORIAL HepG2 Assay for human Activator Protein 2 (AP-2) (AID 2282932). As to conditions: HepG2 AP-2 cis-reporter, Attagene transcription factor profiling; actives raise or lower the signal. The procedure, abridged: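 Endogenous transcription factor activity is reported through transfected multiplex reporter constructs in HepG2, after 24 h of compound exposure. Transcripts were quantified by RT-PCR and capillary electrophoresis of fluorescent fragments. Bidirectional fit against DMSO.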

Test [5] is described as follows: ATG_BRE_CIS: Attagene CIS-FACTORIAL HepG2 Assay for human Bone Morphogenetic Protein (BMP) Response Element (BRE) (AID 2282933). As to conditions: HepG2 BMP response element reporter, Attagene transcription factor profiling; actives raise or lower the signal. The procedure, abridged:
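A HepG2 multiplex reporter system measured inducible reporter mRNA 24 h post-dosing. Detection: RT-PCR, 6-FAM primer extension, HpaI digestion, capillary electrophoresis. Activity fitted bidirectionally relative to DMSO.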

Test [6] has as its target Retinoic acid receptor alpha (Homo sapiens) (UniProt P10276). The experiment in a line: ATG_DR5_RAR_CIS: Attagene CIS-FACTORIAL HepG2 Assay for human Retinoic Acid Receptor Alpha (RARE), DR5 submotif (AID 2282934).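 As to AC50: reporter responds to endogenous RAR alpha beta and gamma in HepG2 not RARA alone.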 The settings on record: HepG2 Attagene cis-factorial RARE DR5 reporter, mRNA; actives raise or lower the signal. The procedure, abridged: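 Transient MRTU transfection of HepG2; 24 h compound treatment; TriZol RNA, oligo(dT) RT, PCR, FAM labelling, capillary electrophoresis. Bidirectional fit vs DMSO. Endogenous TF activity at DR5 RARE.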

Test [7] concerns the target Transcription factor E2F1 (Homo sapiens) (UniProt Q01094). The experiment in a line: ATG_E2F_CIS: Attagene CIS-FACTORIAL HepG2 Assay for human E2F Transcription Factor 1 (AID 2282935). The settings on record: HepG2 Attagene cis-reporter, E2F reporter RNA transcripts; actives raise or lower the signal. The procedure, abridged: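 Gain or loss of reporter transcript, fitted against DMSO, reflects E2F1-driven transcription. Transiently transfected HepG2 dosed 24 h before RNA isolation. Quantified by fluorescent RT-PCR products separated by capillary electrophoresis.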

A short description of test [8]: ATG_E_Box_CIS: Attagene CIS-FACTORIAL HepG2 Assay for human Enhancer Box (E-box) (AID 2282936). The settings on record: HepG2 E-box cis-reporter transcription, actives raise or lower the signal. The procedure, abridged:
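E-box-driven reporter transcripts measured in transiently transfected HepG2 after 24 h exposure: RNA reverse-transcribed, PCR-amplified, fluorescently labelled, digested and resolved by capillary electrophoresis. Gain or loss relative to DMSO.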

Test [9] in a line: ATG_M_61_CIS: Attagene CIS-FACTORIAL HepG2 Assay for M61 Transcription Factor (Internal Marker) (AID 2282937). The settings on record: HepG2 Attagene CIS-FACTORIAL M61 internal marker reporter; actives raise or lower the signal. The procedure, abridged:
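HepG2 cells transiently transfected with multiplexed cis-promoter reporter units reporting endogenous transcription factor activity, measured 24 h after dosing. Reporter mRNA quantified by RT-PCR and capillary electrophoresis; bidirectional fit against DMSO baseline.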

The nature of test [10]: ATG_EGR_CIS: Attagene CIS-FACTORIAL HepG2 Assay for human Early Growth Response 1 (EGR1) (AID 2282938). The settings on record: HepG2 Attagene CIS-FACTORIAL EGR reporter mRNA; actives raise or lower the signal. Put shortly:
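HepG2 cells transiently transfected with cis-element-driven multiplexed reporter units, dosed for 24 h. EGR1-element reporter mRNA quantified by RT-PCR, 6-FAM labelling, HpaI digestion and capillary electrophoresis; bidirectional fit versus DMSO.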

Test [11] in a line: ATG_M_19_CIS: Attagene CIS-FACTORIAL HepG2 Assay for M19 Transcription Factor (Internal Marker) (AID 2282939). The settings on record: HepG2 Attagene CIS-FACTORIAL M19 internal marker reporter; actives raise or lower the signal. The procedure, abridged: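 Chemical-treated HepG2 (24 h) with MRTU constructs; reporter transcripts detected by fluorescent RT-PCR fragment analysis on capillary electrophoresis. Internal background marker, DMSO as baseline.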

The nature of test [12]: ATG_ERE_CIS: Attagene CIS-FACTORIAL HepG2 Assay for Estrogen Response Element (ERE) (AID 2282940). The settings on record: HepG2 ERE cis-reporter, Attagene RNA transcript; actives raise or lower the signal. Put shortly: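 Human liver cells (HepG2) bearing transiently transfected, promoter-regulated reporter units were exposed 24 h. Reporter mRNA induction was detected by capillary electrophoresis of labelled RT-PCR products and fitted bidirectionally to DMSO.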

Test [13] is described as follows: ATG_Ets_CIS: Attagene CIS-FACTORIAL HepG2 Assay for human Erythroblast Transformation Specific (ETS) (AID 2282941). As to conditions: HepG2 ETS cis-reporter transcription, actives raise or lower the signal. The procedure, abridged:
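RT-PCR/capillary electrophoresis fluorescence read-out of reporter mRNA; HepG2 transient multi-reporter transfection; 24 h compound exposure; gain or loss of signal fitted bidirectionally relative to DMSO.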

Test [14] addresses Hepatocyte nuclear factor 3-beta (Homo sapiens) (UniProt Q9Y261). The test is described as follows: ATG_FoxA2_CIS: Attagene CIS-FACTORIAL HepG2 Assay for human Forkhead box A2 (FOXA2) (AID 2282942). As to conditions: HepG2 cis-reporter transcription factor activity, 24 h; actives raise or lower the signal. The procedure, abridged:
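HepG2 transiently transfected with a multiplexed cis-promoter reporter library read endogenous FOXA2 activity. After 24 h compound exposure, reporter mRNA was quantified by RT-PCR, HpaI digestion and capillary electrophoresis. Bidirectional fit against DMSO.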

Test [15] is described as follows: ATG_FoxO_CIS: Attagene CIS-FACTORIAL HepG2 Assay for human Forkhead box O (FoxO) (AID 2282943). The settings on record: HepG2 Attagene cis-reporter, FoxO element, mRNA; actives raise or lower the signal. Put shortly: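 HepG2, transient MRTU transfection (cis element, endogenous TFs). Dose 24 h. TriZol RNA → oligo(dT) RT → PCR → 6-FAM primer extension → HpaI cut → CE. Gain/loss vs DMSO.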

The nature of test [16]: ATG_GATA_CIS: Attagene CIS-FACTORIAL HepG2 Assay for human GATA Binding Protein (AID 2282944). The settings on record: HepG2 GATA cis-element reporter, Attagene multiplex mRNA; actives raise or lower the signal. Put shortly: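 Transfected cis-reporter HepG2 cells were treated with chemicals for 24 hours. Total RNA was then converted to cDNA, amplified with reporter-specific primers and analysed by fluorescent capillary electrophoresis, using DMSO-treated wells as baseline.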

A short description of test [17]: ATG_GLI_CIS: Attagene CIS-FACTORIAL HepG2 Assay for human Zinc Finger Protein GLI1 (AID 2282945). The settings on record: HepG2, Attagene cis-factorial reporter mRNA, GLI element; actives raise or lower the signal. The procedure, abridged:
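Bidirectional curve fits relative to DMSO, using reporter mRNA levels from RT-PCR plus capillary electrophoresis. Cells were HepG2 transiently carrying cis-regulated reporter constructs, harvested 24 h after dosing.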

Test [18] concerns the target Bile acid receptor (Homo sapiens) (UniProt Q96RI1). The test is described as follows: ATG_IR1_CIS: Attagene CIS-FACTORIAL HepG2 Assay for human Nuclear Receptor Subfamily 1 Group H Member 4 (NR1H4), IR1 submotif (AID 2282946). The settings on record: IR1 reporter transcription, actives raise or lower the signal. Put shortly:
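HepG2 cells transiently transfected with multiplexed cis-element reporter units read endogenous transcription factor activity. After 24 h compound exposure, reporter mRNA was quantified by RT-PCR, fluorescent labelling, HpaI digestion and capillary electrophoresis; bidirectional fitting versus DMSO baseline.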

The nature of test [19]: ATG_ISRE_CIS: Attagene CIS-FACTORIAL HepG2 Assay for human Interferon Regulatory Factor 1 (IRF1) binding to an Interferon-Stimulated Response Element (ISRE) (AID 2282948). As to conditions: HepG2 ISRE cis-reporter (Attagene), mRNA transcription readout; actives raise or lower the signal. The procedure, abridged: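 Read-out: fluorescent RT-PCR products resolved by capillary electrophoresis, reporting endogenous transcription factor activity via ISRE-driven reporter mRNA in transfected HepG2 cells dosed for 24 h; gain or loss fitted relative to DMSO.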

The nature of test [20]: ATG_GRE_CIS: Attagene CIS-FACTORIAL HepG2 Assay for human Glucocorticoid Response Elements (GRE) (AID 2282947). The settings on record: HepG2 GRE cis-reporter, Attagene multiplex mRNA; actives raise or lower the signal. Put shortly:
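Reporter transcripts read by RT-PCR with capillary electrophoresis fluorescence after a 24 h chemical exposure of HepG2 cells transiently transfected with multiple cis-element reporter units. Gain or loss fitted against DMSO.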

Chain of Transcription factor E2F1 (Homo sapiens) (Q01094 whole entry, looked up): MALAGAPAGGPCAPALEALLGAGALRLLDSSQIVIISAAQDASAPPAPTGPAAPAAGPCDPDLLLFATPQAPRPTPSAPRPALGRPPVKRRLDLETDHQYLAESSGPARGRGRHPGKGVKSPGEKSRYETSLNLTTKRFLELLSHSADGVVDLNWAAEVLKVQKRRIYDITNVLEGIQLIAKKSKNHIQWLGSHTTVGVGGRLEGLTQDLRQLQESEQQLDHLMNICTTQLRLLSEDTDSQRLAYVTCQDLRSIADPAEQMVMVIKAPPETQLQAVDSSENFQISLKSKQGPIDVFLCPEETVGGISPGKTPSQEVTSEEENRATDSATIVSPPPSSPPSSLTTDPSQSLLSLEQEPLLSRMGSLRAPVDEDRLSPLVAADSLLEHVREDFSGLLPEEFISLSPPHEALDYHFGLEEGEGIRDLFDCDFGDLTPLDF
Chain of Hepatocyte nuclear factor 3-beta (Homo sapiens) (Q9Y261 whole entry, looked up): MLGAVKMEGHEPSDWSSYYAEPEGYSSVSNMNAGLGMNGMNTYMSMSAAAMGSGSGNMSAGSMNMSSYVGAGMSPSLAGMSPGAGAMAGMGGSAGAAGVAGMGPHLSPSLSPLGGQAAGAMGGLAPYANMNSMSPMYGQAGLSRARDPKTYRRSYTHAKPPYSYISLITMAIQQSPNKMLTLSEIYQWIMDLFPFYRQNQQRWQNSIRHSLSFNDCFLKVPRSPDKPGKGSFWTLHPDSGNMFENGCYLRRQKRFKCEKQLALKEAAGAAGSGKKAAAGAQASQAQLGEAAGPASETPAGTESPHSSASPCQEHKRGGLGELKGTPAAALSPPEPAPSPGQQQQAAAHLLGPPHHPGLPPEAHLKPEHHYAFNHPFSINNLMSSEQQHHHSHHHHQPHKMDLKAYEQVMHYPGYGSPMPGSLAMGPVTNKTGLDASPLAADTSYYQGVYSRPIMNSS
Chain of Retinoic acid receptor alpha (Homo sapiens) (P10276 whole entry, looked up): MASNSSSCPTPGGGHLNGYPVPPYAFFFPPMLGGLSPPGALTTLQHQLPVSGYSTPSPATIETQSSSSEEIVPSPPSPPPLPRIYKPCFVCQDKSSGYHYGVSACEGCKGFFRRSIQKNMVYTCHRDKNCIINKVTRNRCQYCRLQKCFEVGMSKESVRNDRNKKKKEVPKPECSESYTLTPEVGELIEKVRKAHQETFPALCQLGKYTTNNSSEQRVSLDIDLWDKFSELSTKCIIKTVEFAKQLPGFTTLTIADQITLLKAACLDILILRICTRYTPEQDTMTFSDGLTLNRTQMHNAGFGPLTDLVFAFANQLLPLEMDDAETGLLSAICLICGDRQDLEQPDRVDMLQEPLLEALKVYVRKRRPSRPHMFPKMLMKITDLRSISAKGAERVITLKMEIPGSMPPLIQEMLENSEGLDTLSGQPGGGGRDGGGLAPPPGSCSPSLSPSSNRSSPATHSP
Chain of Bile acid receptor (Homo sapiens) (Q96RI1 whole entry, looked up): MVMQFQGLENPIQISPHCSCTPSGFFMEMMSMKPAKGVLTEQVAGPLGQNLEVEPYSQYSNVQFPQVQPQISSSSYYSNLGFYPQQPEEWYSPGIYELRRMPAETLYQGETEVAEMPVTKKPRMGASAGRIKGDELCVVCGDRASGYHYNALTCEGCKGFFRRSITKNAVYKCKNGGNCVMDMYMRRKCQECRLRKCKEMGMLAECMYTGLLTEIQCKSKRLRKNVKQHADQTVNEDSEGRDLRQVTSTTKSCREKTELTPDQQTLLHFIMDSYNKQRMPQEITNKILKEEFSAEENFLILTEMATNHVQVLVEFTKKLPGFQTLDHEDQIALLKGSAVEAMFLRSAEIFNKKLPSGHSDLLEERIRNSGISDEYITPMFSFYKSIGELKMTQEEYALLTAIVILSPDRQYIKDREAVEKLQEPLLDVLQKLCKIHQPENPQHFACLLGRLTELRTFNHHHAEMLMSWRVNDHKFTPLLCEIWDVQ

On to `BrCc1ccc(Br)cc1`, for which the outcome in [1], in test [3], in test [4], in [5], in [6] and in test [7] was inactive. The outcome in [8], in [9], in test [10], in [11], in [12] and in test [13] was inactive. Also, the outcome in test [14], in test [15], in test [16], in test [17], in test [18] and in [19] was inactive. For the same compound, the concentration at half-maximal activity (AC50) (in general, the concentration giving half of the maximal activity seen) in test [2] is 60.9 µM (active).

Take `Oc1ccc(Cc2ccc(O)cc2)cc1`: the result in [1], in [2], in test [3], in [4], in test [5] and in test [6] was inactive. Further, the result in test [7], in [8], in test [9], in test [10], in test [11] and in test [13] was inactive. Besides, the result in test [14], in [15], in test [16], in test [17] and in [19] was inactive. Also, in test [12], the AC50 was 0.774 µM (active).

`N#CCC#N`: the compound was called inactive in [1], in [2], in test [3], in [4], in test [5] and in [7]. Also, the outcome in test [8], in test [9], in test [10], in [11], in test [12] and in test [13] was inactive. Also, the compound was called inactive in [14], in [15], in test [16], in [17], in test [20] and in test [19]. Further, in [6], the half-maximal activity concentration (AC50) is 63.4 µM (active).

As for `CC(C)=CC1C(C(=O)OCc2cccc(Oc3ccccc3)c2)C1(C)C` (stereo not given), the values for the half-maximal activity concentration (AC50) in test [1] and in test [12] were 22.3 µM (active) and 100 µM (active), respectively. Further, the outcome in [2], in test [3], in test [4], in test [5], in test [6] and in test [7] was inactive. In addition, the outcome in test [8], in test [9], in test [10], in [11], in test [14] and in [15] was inactive. The compound was called inactive in test [16], in test [17], in test [18], in test [20] and in test [19].
